Assay outcomes deposited in PubChem BioAssay by National Center for Advancing Translational Sciences (NCATS).
Hits are enriched below; roughly 0.92% of the tested compounds scored in any of these assays.
BLM inh – Bloom syndrome helicase (human) inhibition. P54132. recombinant BLM DNA unwinding, fluorescence dequenching. Potency, µM (doses to about 56.1 µM), hits mostly inhibitors. 350,000 compounds, 0.2% hits; note: nearly all actives have a fitted effect of over 35% in size
APEX1 inh – inhibitors of human APE1 endonuclease; Potency, µM (series often up to 65.8 µM), hits mostly inhibitors; P27695; recombinant APE1, TAMRA/BHQ-2 abasic DNA cleavage fluorescence; 350,000 compounds, 0.35% hits; note: nearly all actives have a fitted effect of over 55% in size
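0.75 nM APE1 + cpd, 15 min RT; start w/ 50 nM TAMRA/BHQ-2 THF-abasic dsDNA; kinetic fluor 525/598 nm ×3 reads @60 s; Δ(read3−read1); normalized to DMSO and NSC13755 control wells.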
TDP1 inh – TDP1 (human) enzyme inhibition | 350,000 compounds, 0.28% hits | Potency, µM (highest dose often 130 µM), actives largely listed as inhibitors | recombinant TDP1, AlphaScreen DNA substrate cleavage | AID 485290; note: nearly all actives have a fitted effect of over 40% in size
Target sequence (Q9NUW8 whole entry, looked up): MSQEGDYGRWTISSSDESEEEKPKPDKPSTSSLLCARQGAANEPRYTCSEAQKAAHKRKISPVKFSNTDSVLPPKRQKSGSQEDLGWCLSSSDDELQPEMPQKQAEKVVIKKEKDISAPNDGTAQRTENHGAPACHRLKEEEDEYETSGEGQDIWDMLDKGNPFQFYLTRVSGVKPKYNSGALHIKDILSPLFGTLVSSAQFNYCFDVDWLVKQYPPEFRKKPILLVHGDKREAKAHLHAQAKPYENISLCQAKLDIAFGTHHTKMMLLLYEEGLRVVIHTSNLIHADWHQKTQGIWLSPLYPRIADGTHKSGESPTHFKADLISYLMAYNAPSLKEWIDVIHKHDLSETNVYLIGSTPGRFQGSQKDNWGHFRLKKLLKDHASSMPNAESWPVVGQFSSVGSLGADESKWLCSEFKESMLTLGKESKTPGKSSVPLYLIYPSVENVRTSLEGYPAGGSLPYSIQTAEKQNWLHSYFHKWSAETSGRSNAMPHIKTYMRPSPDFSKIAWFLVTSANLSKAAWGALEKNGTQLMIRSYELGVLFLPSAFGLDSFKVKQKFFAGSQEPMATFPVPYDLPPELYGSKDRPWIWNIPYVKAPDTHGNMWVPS
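Signal: AlphaScreen proximity between streptavidin donor and anti-FITC acceptor beads on intact substrate. Reaction: Tdp1 1 nM, substrate 15 nM final, 5 min RT after 15 min compound preincubation.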
FEN1 inhibitor – inhibitors of human flap endonuclease 1 | P39748 | Recombinant FEN1 flap cleavage, fluorescence, 15 min | Potency, µM (doses to about 114 µM), hits mostly inhibitors | 390,000 compounds, 0.35% hits; note: nearly all actives have a fitted effect of over 65% in size
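Concentration–response screening of FEN1 (10 nM): 15 min compound preincubation at room temperature, reaction started with 50 nM substrate and read at 0 and 15 min. Corrected, normalized data were fitted by a four-parameter Hill equation.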
RECQ1 helicase – RECQ1 (human) helicase inhibition; AID 2549; Potency, µM (titrated, usually from 57.3 µM), actives largely listed as inhibitors; RECQ1 DNA unwinding, red fluorescence kinetic read; 240,000 compounds, 0.54% hits; P46063; note: nearly all actives have a fitted effect of over 30% in size
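50 nM RECQ1T1 preincubated 15 min with compound in Tris pH 8.0 buffer with MgCl2, DTT, Tween-20 and 2.5 ug/ml poly(dI-dC); started with 200 nM TAMRA/BHQ-2 forked duplex and 2 mM ATP. Unwinding read as fluorescence (525/598 nm), two reads 2 h apart.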
Hits are given with their value; - = inactive; ? = inconclusive; . = not tested or not shown; ! = not confirmed by another sample; [ ] = remark or other dose. Calls come from the whole dose curve; as a rule, active = well fitted curve in the direction sought with a large enough effect; inconclusive = small, poorly fitted or top-dose-only effect, or another doubt; inactive = no such curve, though single readings can be large; an effect the other way counts as inactive or inconclusive.

SMILES | BLM inh | APEX1 inh | TDP1 inh | FEN1 inhibitor | RECQ1 helicase
CC(=O)N=c1sc2nc3ccccc3nc2n1N(C(C)=O)C(C)=O | - | ? | - | 79µM | -
O=C(O)C(S)[C@@H](S)C(=O)O (some centres not stated) | - | 14µM | . | . | -
C/C(=N\Nc1nc2ccccc2[nH]1)c1ccc(N2CCOCC2)cc1 | - | - | - | - | -
CCCCCC(=O)Cc1cc(O)cc(O)c1C(=O)Oc1cc(CC(=O)CCCCC)c(C(=O)O)c(OC)c1 | - | - | - | . | -
Cc1cc(N)ccc1N1CCCC1 | - | - | - | 40µM | -
CCCCn1c(O)c(/C=C/C=C/C=Nc2ccccc2)sc1=S | - | - | - | - | 32µM
CCn1c(C)nc2cc(C(=O)N/N=C/c3ccc(O)c(O)c3O)ccc21 | 6.3µM | - | - | ? | -
Fc1ccccc1-c1ccc(-c2nc3ccc(Cl)cn3c2Nc2ccc(Cl)cc2)o1 | . | . | - | - | .
O=C(O)CCCCCNC(=O)CCn1nnc2ccccc2c1=O | - | - | - | - | -
CC(=O)Nc1ccc(-c2csc(N3CCC(C(N)=O)CC3)n2)cc1 | . | - | . | . | .
CCCc1nc2c(=O)n(C)c(=O)nc-2n(C)n1 | 2.82µM | ? | - | - | ?
Cc1nc(-c2ccc(S(=O)(=O)N3CCN(c4cccc(C(F)(F)F)c4)CC3)cc2)co1 | - | . | - | - | .
COc1ccc(C(C)(C)C)cc1NC(=O)COC(=O)c1ccc([N+](=O)[O-])o1 | - | - | - | 25µM | -
CN(C)[C@@H]1C(=O)C(C(=O)NCN2CCCC2)=C(O)[C@@]2(O)C(=O)C3=C(O)c4c(O)cccc4[C@@](C)(O)C3CC12 (some centres not stated) | 14.1µM | 2.51µM | 0.708µM | . | 3.16µM
Cc1noc(NS(=O)(=O)c2ccc(NC(=O)c3ccc(N4C(=O)c5ccccc5C4=O)cc3)cc2)c1C | - | ? | 50.1µM | - | -
O=C(O)c1ccc(N/N=C/C=C/c2ccc([N+](=O)[O-])o2)cc1 | - | 11µM | - | ? | .
CN(C)c1ccc(/C=C2\C=Cc3cc([N+](=O)[O-])ccc32)cc1 | . | . | . | - | .
Cc1ccc(NC(=O)c2ccc3nc[nH]c3c2)cc1C | - | - | - | - | -
COc1cc(/C=C2\SC(=S)N(Nc3ncc(C(F)(F)F)cc3Cl)C2=O)ccc1O | - | ? | - | ? | 28.2µM
COc1cc(C(=O)Nc2ccc(OCc3cc(=O)n4cccc(C)c4n3)cc2)cc(OC)c1OC | - | . | . | - | .
Cc1cccc(/C(N)=N/OC(=O)CCCc2ccccc2)c1 | - | - | 56µM | - | .
COc1cccc(CNC(=O)c2ccc3c(=O)n4nc(Nc5ccccc5)sc4nc3c2)c1 | - | . | - | - | .
CCn1c(=O)c(C(=O)NCCCc2ccccc2)c(O)c2ccccc21 | - | - | 56.2µM | - | .
CCOc1ccc(C(=O)NCCc2sc(-c3ccc(F)cc3)nc2C)cc1 | - | . | - | - | .
COc1ccc(C2Nc3ccccc3C(=O)N2Cc2ccccc2)cc1Oc1ccc(NC(C)=O)cc1 (configuration not stated) | . | . | - | . | .
SMILES | BLM inh | APEX1 inh | TDP1 inh | FEN1 inhibitor | RECQ1 helicase
C=CCc1cc(/C=C/c2nc(O)c([N+](=O)[O-])c(=O)[nH]2)cc(OC)c1O | - | ? | ? | 44.7µM | ?
COc1cc(/C=C2\SC(=S)N(NC(=O)c3cccnc3)C2=O)ccc1O | - | ? | - | - | 25.1µM
COc1cc2nc(N(C)C)nc(N)c2cc1OC | - | ? | - | ? | -
C=CCn1c(=O)/c(=C\c2ccccn2)s/c1=C(/C#N)C(=O)NCC1CCCO1 (configuration not stated) | - | - | - | - | -
CCOc1cc(/C=C2\SC(=S)N(Nc3ccccc3)C2=O)ccc1O | - | ? | - | ? | 25.1µM
O=C1CCC/C(=N\NC(=O)c2ccc(CSc3cccc4cccnc34)cc2)C1 | - | - | - | - | 28.2µM
Cc1ccc2nc(CS)[nH]c2c1 | . | . | . | - | .
O=C1NC(=S)S/C1=C\c1coc2ccccc2c1=O | - | - | - | - | 20µM
O=c1[nH]c(=O)c2ncn(C3OC(CO)C(O)C3O)c2[nH]1 (configuration not stated) | . | . | - | ? | .
O=C(COc1ccc2oc(-c3ccccc3)cc(=O)c2c1)NCc1ccco1 | - | ? | 50µM | - | -
OC(CN1CCCCC1)c1ccccc1 (configuration not stated) | . | . | . | - | .
CN(C)c1ccc(C=c2c3cc([N+](=O)[O-])ccc3n3c2cc(-c2ccccc2)[n+]3C)cc1 | . | . | . | 56µM | .
Cc1ccc[n+](-c2nc([O-])sc2C=O)c1 | - | - | 28.2µM | - | -
Cc1cccc(NC(=O)CNCC(=O)Nc2cccc(C)c2C)c1C | - | - | . | - | .
Cc1ccc2oc(C(=O)N(Cc3sccc3C)C3CCS(=O)(=O)C3)c(C)c2c1 (configuration not stated) | - | . | - | - | .
COc1ccc(-c2nn(-c3ccccc3)cc2/C=C2/SC(=S)N(CCC(=O)O)C2=O)cc1 | - | 16.8µM | . | 79.4µM | .
CC(=O)N1N=C(c2ccc(C)cc2)OC1c1ccc(Br)cc1 (configuration not stated) | - | - | - | - | -
CC1=CC(=O)c2ccccc2C1=O | 18µM! | - | - | - | -
CCOc1cc2c(C#N)c(N3CCCCC3)nc(N)c2c(N)n1 | 28µM | - | - | - | -
O=C(O)CNC(=O)CC1S/C(=N/N=C2/NC(=O)CS2)NC1=O (configuration not stated) | - | ? | 40µM | - | -
CCOc1cc2c(C#N)c(N3CCNCC3)nc(N)c2c(N)n1 | - | - | - | ? | -
CCOc1ccc(C(=O)Nc2cccc(NC(=O)c3ccc(C(C)(C)C)cc3)c2)cc1Br | - | . | -[2.28 µM] | - | .
COc1ccc(/C=N/NC(=O)c2ccccc2OC)cc1COc1ccccc1[N+](=O)[O-] | ? | - | - | - | .
O=C(N/N=C/c1cc([N+](=O)[O-])ccc1O)c1cccc(NC(=O)c2cccc(Cl)c2)c1 | - | - | 56µM | - | .
CC1(C)CC(=O)C2=C(C1)OC(N)=C(C#N)[C@@H]2c1ccccc1[N+](=O)[O-] | - | - | 71µM | - | -
SMILES | BLM inh | APEX1 inh | TDP1 inh | FEN1 inhibitor | RECQ1 helicase
CC1(C)CC(=O)C(N=Nc2cc(S(=O)(=O)N3CCOCC3)ccc2Cl)=C(O)C1 | - | 10µM | ? | - | -
Cc1csc(CNc2ncnc3ccc(-c4ccc5c(c4)OCO5)cc23)n1 | . | . | - | . | .
Clc1ccc(Cn2cc3c(n2)-c2cc4ccccc4n2C3)cc1 | . | . | - | - | .
COc1ccc(NS(=O)(=O)c2ccc(NN=Cc3ccc(C(=O)O)cc3)c([N+](=O)[O-])c2)cc1 | . | ? | 44.7µM | . | .
N#Cc1c(-c2cccs2)nc(SCc2ccc(Cl)cc2)[nH]c1=O | 28µM | - | - | - | -
CCOC(=O)C1Nc2ccc(C(=O)O)cc2C2C=CCC12 (configuration not stated) | - | - | . | 20µM | .
O=C(Cc1cccs1)N/N=C/C=C/c1ccco1 | 25µM | - | - | - | -
CCc1ccc2nc(N(CCCN(C)C)C(=O)c3ccc(S(=O)(=O)N(C)C4CCCCC4)cc3)sc2c1 | - | - | - | 79µM | .
O=C(CC1C(=O)NCCN1Cc1ccc(F)cc1)NCCOc1cccnc1 (configuration not stated) | - | - | . | - | -
Cc1c(Cc2ccccc2)c(=O)oc2c(O)c(O)ccc12 | 12.6µM | - | - | ? | -
Cc1ccc(/C=N/NC(=O)Cc2ccc(Cl)cc2)c(O)c1 | - | ? | 50µM | - | .
Cc1ccc2[nH]c(=O)c3cc(C(=O)N4CCN(C(=O)c5ccco5)CC4)sc3c2c1 | - | ? | 56.2µM | - | -
